Source: PubChem BioAssay
Calls of active or inactive are those of the source.

Assays:
[1] = binders of probe aFSTL3 on microarray, primary screen, stem cell growth factor project, biochemical, small-molecule microarray, fluorescence 635/667 (AID 1064); conditions: higher = more signal;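 also: measures binding of the biotinylated anti-FSTL3 antibody to printed compounds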
[2] = binders from COS7 lysate, DM2A8 probe, primary screen, torsin A project, cell lysate, small-molecule microarray, fluorescence 635/667 (AID 1065); conditions: higher = more signal, COS7 lysate expressing mutant human TOR1A
[3] = binders of probe aFGF2 on microarray, primary screen, stem cell growth factor project, biochemical, small-molecule microarray, fluorescence 635/667 (AID 1067); conditions: higher = more signal;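 also: measures binding of biotinylated aFGF2 protein to printed compounds on slides; z-score merges feature fluorescence and signal-to-noise across triplicate slides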
[4] = binders of probe aFGF10 on microarray, primary screen, stem cell growth factor project, biochemical, small-molecule microarray, fluorescence 635/667 (AID 1071); conditions: higher = more signal;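 also: score merges 667 nm spot intensity and signal to noise from triplicate slides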
[5] = biological target: Neurogenic locus notch homolog protein 2 (Homo sapiens) (UniProt Q04721); experiment: Notch2 binders on small-molecule microarrays, primary screen, biochemical, small-molecule microarray, 635 nm fluorescence, stem cell growth factors (AID 1073); conditions: Notch2 binding, higher = more signal
[6] = biological target: Pro-neuregulin-1, membrane-bound isoform (Homo sapiens) (UniProt Q02297); experiment: NRG1 binders on small-molecule microarrays, primary screen, psychiatric disease protein project, biochemical, small-molecule microarray, fluorescence 635/667 (AID 1075); conditions: NRG1 binding, 635 nm fluorescence, higher = more signal;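 also: score combines 667 nm spot fluorescence with signal to noise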
Sequence of Pro-neuregulin-1, membrane-bound isoform (Homo sapiens) (Q02297 whole entry, looked up, the tested form may be a part, canonical isoform): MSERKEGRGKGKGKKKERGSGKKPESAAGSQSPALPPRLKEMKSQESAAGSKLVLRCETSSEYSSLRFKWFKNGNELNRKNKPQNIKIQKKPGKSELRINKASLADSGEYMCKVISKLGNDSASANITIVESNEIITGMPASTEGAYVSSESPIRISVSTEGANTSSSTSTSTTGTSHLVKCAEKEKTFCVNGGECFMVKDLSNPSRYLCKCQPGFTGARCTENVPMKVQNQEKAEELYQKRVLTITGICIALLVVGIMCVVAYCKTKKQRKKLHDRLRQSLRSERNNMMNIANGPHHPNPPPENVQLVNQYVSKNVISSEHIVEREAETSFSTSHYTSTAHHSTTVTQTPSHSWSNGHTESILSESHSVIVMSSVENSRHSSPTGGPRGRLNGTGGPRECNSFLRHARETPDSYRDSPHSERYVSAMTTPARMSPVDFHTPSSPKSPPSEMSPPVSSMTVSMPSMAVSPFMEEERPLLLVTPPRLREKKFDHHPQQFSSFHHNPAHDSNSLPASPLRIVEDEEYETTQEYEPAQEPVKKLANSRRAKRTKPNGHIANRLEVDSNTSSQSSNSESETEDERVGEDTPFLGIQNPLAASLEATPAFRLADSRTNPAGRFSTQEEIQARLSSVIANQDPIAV

[7] = system: Neuregulin-1 EGF-like domain; experiment: binders of neuregulin-1 EGF-like domain, primary screen, biochemical, small-molecule microarray, 635 nm fluorescence (AID 1081); conditions: small-molecule microarray binding, higher = more signal;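 also: binding of the protein to compounds printed on small-molecule microarray slides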
[8] = FRG1 promoter luciferase signal modulators, primary screen, FRG1 inhibition for FSHD, cell-based, C2C12 myotubes, firefly/Renilla luciferase, luminescence (AID 1084); conditions: higher = more signal, called active from +8 up or from −8 down
[9] = binders of probe aFST on microarray, primary screen, stem cell growth factor project, biochemical, small-molecule microarray, fluorescence 635/667 (AID 1086); conditions: higher = more signal;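 also: score merges 667 nm fluorescence with signal-to-noise of each printed compound spot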
[10] = binders of probe aHhip on microarray, primary screen, stem cell growth factor project, biochemical, small-molecule microarray, fluorescence 635/667 (AID 1087); conditions: higher = more signal;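 also: score merges spot fluorescence at 667nm with spot signal to noise ratio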
[11] = system: PRMT1 (protein arginine N-methyltransferase 1); experiment: PRMT1 binders on small-molecule microarrays, primary screen, biochemical, small-molecule microarray, 635 nm fluorescence (AID 1088); conditions: small-molecule microarray binding, higher = more signal;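 also: binding of Prmt1 protein to compounds spotted on small-molecule microarray slides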
[12] = yeast growth modulation, basal conditions, primary screen, YJM789 clinical isolate, OD600, 24 h (AID 1089);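 also: growth of clinical yeast isolate S. cerevisiae YJM 789 seeded 1000 cells per well; test concentration not given here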; conditions: S. cerevisiae YJM789 growth, higher = more signal, called active from +8 up or from −8 down
[13] = fission yeast growth modulation, primary screen, strain 972, OD600, 24 h, no modulator (AID 1090);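 also: basal condition with compound alone and no growth modifier present; test concentration not given here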; conditions: S. pombe 972 growth, higher = more signal, called active from +8 up or from −8 down
[14] = S. cerevisiae growth modulation with rapamycin, primary screen, strain BY4716, OD600, 96 h (AID 1091); conditions: higher = more signal, called active from +8 up or from −8 down; also: test concentration not given here
[15] = biological target: Torsin-1A-interacting protein 2 (Homo sapiens) (UniProt Q8NFQ8); experiment: LULL1 binders on small-molecule microarray, primary screen, cell lysate, human LULL1 lysate, 635/667 nm fluorescence (AID 1092); conditions: hLULL1 lysate binding, 635 nm fluorescence, higher = more signal;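 also: probe is lysate of COS7 cells overexpressing human LULL1; score merges per-feature 667 nm fluorescence with signal-to-noise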
Sequence of Torsin-1A-interacting protein 2 (Homo sapiens) (Q8NFQ8 whole entry, looked up): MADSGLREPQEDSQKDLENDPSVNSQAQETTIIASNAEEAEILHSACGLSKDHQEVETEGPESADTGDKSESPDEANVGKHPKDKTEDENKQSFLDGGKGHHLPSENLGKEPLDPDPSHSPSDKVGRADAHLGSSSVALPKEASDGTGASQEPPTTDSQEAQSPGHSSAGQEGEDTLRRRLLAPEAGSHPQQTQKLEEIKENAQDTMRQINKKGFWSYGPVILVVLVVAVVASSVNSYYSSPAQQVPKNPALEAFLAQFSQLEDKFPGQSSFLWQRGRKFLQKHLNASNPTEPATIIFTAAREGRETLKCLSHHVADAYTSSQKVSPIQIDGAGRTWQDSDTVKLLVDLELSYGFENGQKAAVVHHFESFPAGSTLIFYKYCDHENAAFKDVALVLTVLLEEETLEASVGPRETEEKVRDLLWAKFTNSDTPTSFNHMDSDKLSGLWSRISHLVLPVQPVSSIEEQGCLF

[16] = E. coli growth modulation, two-sided OD650, primary screen, E. coli filamentation project, strain DRC41, 24 h (AID 1093); conditions: OD650, 24 h, higher = more signal, called active from +8 up or from −8 down;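 also: MC1000 strain lacking acrAB efflux and sulA so SOS filamentation is blocked; test concentration not given here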
[17] = small-molecule microarray binders of probe aLefty2, primary screen, biochemical, biotinylated probe, 635/667 nm fluorescence (AID 1094); conditions: higher = more signal;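 also: score merges spot fluorescence near 667 nm with spot signal-to-noise ratio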
[18] = system: Noggin (protein binding on small-molecule microarray); experiment: Noggin binders on small-molecule microarray, primary screen, biochemical, 635/667 nm fluorescence (AID 1095); conditions: 635 nm fluorescence, higher = more signal;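 also: score merges 667 nm feature fluorescence with signal to noise over triplicate slides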
[19] = biological target: Neurogenic locus notch homolog protein 3 (Homo sapiens) (UniProt Q9UM47); experiment: NOTCH3 binders on small-molecule microarray, primary screen, biochemical, 635/667 nm fluorescence (AID 1096); conditions: NOTCH3 binding, 635 nm fluorescence, higher = more signal
Sequence of Neurogenic locus notch homolog protein 3 (Homo sapiens) (Q9UM47 whole entry, looked up): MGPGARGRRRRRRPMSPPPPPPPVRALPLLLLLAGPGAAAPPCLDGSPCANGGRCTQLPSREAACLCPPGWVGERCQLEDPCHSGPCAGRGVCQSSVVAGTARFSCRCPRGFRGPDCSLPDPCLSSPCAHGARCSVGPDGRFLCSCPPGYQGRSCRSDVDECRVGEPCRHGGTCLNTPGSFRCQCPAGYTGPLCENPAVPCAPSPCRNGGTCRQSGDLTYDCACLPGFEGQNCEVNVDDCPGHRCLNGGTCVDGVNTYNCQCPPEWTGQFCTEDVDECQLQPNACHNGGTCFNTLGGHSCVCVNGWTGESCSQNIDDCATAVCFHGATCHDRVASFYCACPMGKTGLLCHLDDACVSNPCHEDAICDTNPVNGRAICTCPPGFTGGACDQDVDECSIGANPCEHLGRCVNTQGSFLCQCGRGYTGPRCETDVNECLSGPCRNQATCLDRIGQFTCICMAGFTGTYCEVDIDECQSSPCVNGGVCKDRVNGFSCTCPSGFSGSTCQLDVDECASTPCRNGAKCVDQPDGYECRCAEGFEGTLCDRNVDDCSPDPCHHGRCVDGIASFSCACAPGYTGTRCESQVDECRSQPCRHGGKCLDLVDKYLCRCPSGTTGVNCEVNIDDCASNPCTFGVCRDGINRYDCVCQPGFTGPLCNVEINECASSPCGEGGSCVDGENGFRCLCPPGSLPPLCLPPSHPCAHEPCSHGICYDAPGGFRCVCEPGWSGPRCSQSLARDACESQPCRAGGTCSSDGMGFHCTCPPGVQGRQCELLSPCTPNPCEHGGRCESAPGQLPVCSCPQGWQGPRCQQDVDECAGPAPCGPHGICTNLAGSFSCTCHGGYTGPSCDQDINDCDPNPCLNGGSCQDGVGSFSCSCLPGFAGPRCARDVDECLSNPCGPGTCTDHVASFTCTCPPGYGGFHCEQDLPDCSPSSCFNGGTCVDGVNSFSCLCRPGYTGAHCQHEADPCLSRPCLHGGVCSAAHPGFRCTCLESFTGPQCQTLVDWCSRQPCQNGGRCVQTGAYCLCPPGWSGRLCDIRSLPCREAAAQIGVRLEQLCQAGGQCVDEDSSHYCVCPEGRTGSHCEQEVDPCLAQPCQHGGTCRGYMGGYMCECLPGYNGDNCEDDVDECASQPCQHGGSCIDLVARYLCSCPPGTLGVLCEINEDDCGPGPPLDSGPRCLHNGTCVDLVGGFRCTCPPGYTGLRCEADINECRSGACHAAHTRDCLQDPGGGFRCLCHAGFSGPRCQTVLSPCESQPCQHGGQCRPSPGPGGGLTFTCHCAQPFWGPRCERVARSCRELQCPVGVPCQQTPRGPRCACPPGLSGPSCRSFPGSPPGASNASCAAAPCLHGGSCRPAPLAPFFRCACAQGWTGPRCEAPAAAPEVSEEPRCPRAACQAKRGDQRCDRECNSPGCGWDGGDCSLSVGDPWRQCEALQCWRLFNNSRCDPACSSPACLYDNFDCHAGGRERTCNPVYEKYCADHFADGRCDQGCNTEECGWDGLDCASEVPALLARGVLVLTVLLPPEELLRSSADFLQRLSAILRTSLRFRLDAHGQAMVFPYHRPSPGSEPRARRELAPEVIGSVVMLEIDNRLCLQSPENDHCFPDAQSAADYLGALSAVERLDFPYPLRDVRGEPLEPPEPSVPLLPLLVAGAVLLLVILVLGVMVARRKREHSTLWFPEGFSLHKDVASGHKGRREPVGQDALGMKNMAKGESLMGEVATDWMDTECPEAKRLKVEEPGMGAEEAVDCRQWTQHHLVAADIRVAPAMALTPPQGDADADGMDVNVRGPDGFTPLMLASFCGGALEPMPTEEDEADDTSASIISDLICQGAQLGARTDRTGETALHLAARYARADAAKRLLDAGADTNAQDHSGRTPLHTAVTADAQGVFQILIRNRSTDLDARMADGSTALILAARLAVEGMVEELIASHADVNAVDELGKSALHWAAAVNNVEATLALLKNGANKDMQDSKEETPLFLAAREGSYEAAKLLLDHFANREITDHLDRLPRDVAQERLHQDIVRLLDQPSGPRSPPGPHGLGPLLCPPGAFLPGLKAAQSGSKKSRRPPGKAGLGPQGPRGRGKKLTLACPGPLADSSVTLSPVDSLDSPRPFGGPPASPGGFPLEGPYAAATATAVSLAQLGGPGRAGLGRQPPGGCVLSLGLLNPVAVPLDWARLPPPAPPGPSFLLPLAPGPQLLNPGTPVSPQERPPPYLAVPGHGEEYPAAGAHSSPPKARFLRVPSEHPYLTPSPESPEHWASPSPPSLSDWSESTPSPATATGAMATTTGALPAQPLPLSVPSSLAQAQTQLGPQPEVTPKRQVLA

[20] = small-molecule microarray binders of probe aEGFR, primary screen, biochemical, biotinylated probe, 635/667 nm fluorescence (AID 1097); conditions: higher = more signal;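 also: probe is a biotinylated anti-EGFR antibody binding compounds printed on slides; score combines fluorescence near 667 nm and signal to noise of each spot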

| SMILES | composite z-score [1] | composite z-score [2] | composite z-score [3] | composite z-score [4] | composite z-score [5] | composite z-score [6] | composite z-score [7] | z-score [8] | composite z-score [9] | composite z-score [10] | composite z-score [11] | z-score [12] | z-score [13] | z-score [14] | composite z-score [15] | z-score [16] | composite z-score [17] | composite z-score [18] | composite z-score [19] | composite z-score [20] |
| --- | --- | --- | --- | --- | --- | --- | --- | --- | --- | --- | --- | --- | --- | --- | --- | --- | --- | --- | --- | --- |
| COCCOC(=O)N1C(=O)[C@@]2(c3ccccc31)[C@H](C(=O)N1CCc3cc(OC)c(OC)cc3C1)[C@H]1C(=O)O[C@H](c3ccccc3)[C@H](c3ccccc3)N1[C@@H]2c1ccc(OCCO)cc1 | 0.249 | 0.977 | -0.279 | 0.509 | 0.832 | 0.0602 | 1.21 | -1.98 (inactive) | 0.412 | -0.0085 | 1.51 | 2.26 (inactive) | 0.476 (inactive) | 4.47 (inactive) | 2.27 | 1.68 (inactive) | 0.103 | 0.94 | 0.995 | -0.0309 |
| C=CCC(OC(C)=O)[C@@H]1[C@@H](N(Cc2cccc3ccccc23)C(=O)c2ccc(-c3ccccc3)cc2)c2cc(OCCCO)ccc2N1C(=O)c1ccc2ccccc2c1 (stereo not given in full) | -0.484 | 0.306 | -0.0647 | -0.0203 | 0.104 | 0.148 | 0.0031 | -0.0039 (inactive) | 0.131 | 0.0722 | 0.833 | -0.226 (inactive) | 0.435 (inactive) | 0.009 (inactive) | 1.76 | -0.601 (inactive) | -0.0174 | 0.251 | 0.643 | -0.0578 |
| CCCC#C[Si](O[C@H](CC)c1cn(Cc2cccc(Cl)c2)nn1)(C(C)C)C(C)C | -0.468 | -0.139 | -0.0865 | 0.85 | 0.831 | -0.0184 | 1.15 | 0.414 (inactive) | 0.0751 | -0.137 | 0.756 | -1.19 (inactive) | -9.34 (active) | -1.52 (inactive) | 1.91 | 1.5 (inactive) | -0.0068 | 0.476 | 1.13 | 0.252 |
| O=C1N[C@@H](Cc2ccccc2)C(=O)N2[C@@H]1C[C@@H](C(=O)O)[C@H]2c1cccc(OCCO)c1 | 0.0693 | 0.571 | 0.0127 | 0.801 | 0.399 | 1.54 | 1.38 | 9.18 (active) | 0.166 | -0.0237 | 1.56 | 0.809 (inactive) | -0.66 (inactive) | -0.276 (inactive) | 1.06 | 1.18 (inactive) | -0.0206 | 1.43 | 0.611 | -0.071 |
| COC(=O)[C@H](Cc1ccccc1)N1CC2=C[C@@H](C3CC3)n3c(=O)n(C)c(=O)n3[C@H]2[C@@H]1[C@@H](O)Cc1ccccc1 | -0.575 | 1.5 | 0.0066 | 0.369 | 0.319 | 0.323 | 0.997 | 0.892 (inactive) | 0.559 | -0.296 | 1.06 | -0.973 (inactive) | -1.15 (inactive) | 0.0538 (inactive) | 2.88 | -0.89 (inactive) | -0.136 | 1.15 | 1.02 | 0.142 |
| O[C@@H](Cc1ccccc1)[C@H]1C2C=CCCC=C2CN1Cc1cccc(Cl)c1 (stereo not given in full) | -0.328 | -0.0571 | -0.0075 | 0.617 | 0.944 | 0.898 | 1.19 | -1.45 (inactive) | 0.61 | -0.214 | 1.42 | -0.14 (inactive) | -2.92 (inactive) | -0.742 (inactive) | 1.17 | 1.35 (inactive) | -0.101 | 0.728 | 1.12 | -0.0039 |
| CCCCCCc1nc(-c2ccc(OC)nc2)cc2c1[Si](C(C)C)(C(C)C)O[C@H]2c1ccccc1 | -0.16 | -0.0924 | 0.0131 | 0.0809 | 0.144 | -0.384 | -0.821 | -0.566 (inactive) | -0.546 | -0.146 | 0.608 | 0.493 (inactive) | 0.993 (inactive) | -0.226 (inactive) | -0.4 | -0.995 (inactive) | -0.203 | 0.75 | 0.783 | -0.0674 |
| NC(=O)[C@@H]1[C@H]2C(=O)O[C@H](c3ccccc3)[C@H](c3ccccc3)N2[C@H](c2ccc(O)cc2)[C@@]12C(=O)Nc1ccccc12 | 0.241 | -0.933 | -0.179 | 0.0547 | -0.985 | 2.01 | 0.476 | 0.308 (inactive) | -0.114 | -0.314 | 1.41 | 0.0549 (inactive) | -1.41 (inactive) | 0.386 (inactive) | 3.53 | 1.11 (inactive) | -0.107 | -0.952 | 0.118 | -0.289 |
| C=C(/C(=C/C[C@H](OC(C)=O)c1ccc(CO)o1)c1cc(C(=O)OC)ccc1OC)C(C)C | -0.0849 | -0.442 | -0.0637 | 0.597 | 0.102 | -0.306 | 0.53 | -0.601 (inactive) | 0.031 | 0.119 | 0.57 | 1.02 (inactive) | -0.967 (inactive) | 0.0168 (inactive) | 0.381 | 0.865 (inactive) | -0.0485 | 0.58 | 0.368 | -0.0206 |
| CCCC[C@@H]1C[C@H]1[C@@H](NC(=O)C(C)(C)C)c1ccc(C(F)(F)F)cc1 | 1.54 | 0.466 | -0.0785 | -0.38 | -1.36 | 0.669 | 0.55 | -0.571 (inactive) | -0.347 | 0.235 | 0.648 | 0.213 (inactive) | -2.71 (inactive) | 0.329 (inactive) | 0.918 | -1.67 (inactive) | 0.0823 | -1.46 | -0.434 | -0.236 |
